The values that follow come from PubChem BioAssay (EPA / NIEHS).

Structures are written as SMILES. Inconclusive results are not listed. Some structures have more than one record in an assay (separate samples or runs), and their calls can disagree. The source made the active and inactive calls. The calls were made as follows, unless noted: active = hit-call score of the fitted dose curve at least 0.9, where 1 is the maximum; inactive = score below 0.9.

Assay [1] addresses human Retinoic Acid Receptor gamma (RARg), RARG (gene 5916) (UniProt P13631). Nature of the assay: ATG_RARg_TRANS: Attagene TRANS-FACTORIAL HepG2 Assay for human Retinoic Acid Receptor gamma (RARg) (AID 2283009; active = hit-call score of the fitted dose curve at least 0.9, where 1 is the maximum). The essentials: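 HepG2 transiently transfected with GAL4-UAS reporter units and chimeric NR-Gal4 constructs; 24 h compound exposure. Reporter mRNA quantified by RT-PCR, FAM labeling, HpaI digestion and capillary electrophoresis; gain-of-signal versus DMSO.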

For assay [2], the target named is Retinoic acid receptor RXR-alpha (Homo sapiens) (UniProt P19793). Nature of the assay: ATG_RXRa_TRANS: Attagene TRANS-FACTORIAL HepG2 Assay for human Retinoid X Receptor alpha (RXRa) (AID 2283012; active = hit-call score of the fitted dose curve at least 0.9, where 1 is the maximum). The essentials:
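HepG2 cells transiently transfected with GAL4-UAS reporter units and chimeric RXRa-Gal4 protein, treated 24 h. Reporter mRNA measured by RT-PCR, fluorescent labelling, HpaI digestion and capillary electrophoresis. Induction fitted against DMSO.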

The target in assay [3] is human Retinoid X Receptor beta (RXRb), RXRB (gene 6257) (UniProt P28702). Briefly: ATG_RXRb_TRANS: Attagene TRANS-FACTORIAL HepG2 Assay for human Retinoid X Receptor beta (RXRb) (AID 2283013; active = hit-call score of the fitted dose curve at least 0.9, where 1 is the maximum). The essentials: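 HepG2 cells were transiently transfected with multiplexed GAL4-UAS reporters and a chimeric RXRb-Gal4 construct, then exposed for 24 h. Reporter mRNA was quantified by RT-PCR, FAM labeling, HpaI digestion and capillary electrophoresis; gain of signal was scored against DMSO.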
Chain of human Retinoid X Receptor beta (RXRb), RXRB (gene 6257) (P28702 whole entry, looked up, the tested form may be a part): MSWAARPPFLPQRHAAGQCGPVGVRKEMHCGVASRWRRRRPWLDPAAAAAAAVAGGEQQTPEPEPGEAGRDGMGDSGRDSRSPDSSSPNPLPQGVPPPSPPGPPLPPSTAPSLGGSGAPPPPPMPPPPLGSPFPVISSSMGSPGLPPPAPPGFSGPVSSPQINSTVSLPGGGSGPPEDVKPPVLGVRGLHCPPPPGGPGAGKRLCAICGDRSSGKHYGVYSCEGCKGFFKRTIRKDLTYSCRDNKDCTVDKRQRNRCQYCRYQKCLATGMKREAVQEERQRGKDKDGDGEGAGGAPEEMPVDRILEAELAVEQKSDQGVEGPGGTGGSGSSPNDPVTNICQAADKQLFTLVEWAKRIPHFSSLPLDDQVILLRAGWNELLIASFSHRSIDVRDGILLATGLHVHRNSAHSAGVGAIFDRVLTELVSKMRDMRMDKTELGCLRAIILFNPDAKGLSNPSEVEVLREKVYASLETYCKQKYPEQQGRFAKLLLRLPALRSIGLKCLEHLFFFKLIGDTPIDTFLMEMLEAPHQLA

Assay [4] has as its target human Vitamin D Receptor (VDR), VDR (gene 7421) (UniProt P11473). Nature of the assay: ATG_VDR_TRANS: Attagene TRANS-FACTORIAL HepG2 Assay for human Vitamin D Receptor (VDR) (AID 2283022; active = hit-call score of the fitted dose curve at least 0.9, where 1 is the maximum). Put shortly: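 RT-PCR/capillary electrophoresis read-out of reporter mRNA induction in transiently transfected HepG2; 24 h dosing; chimeric NR-Gal4 (TRANS format); gain-of-signal fit against DMSO baseline.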

Assay [5] concerns the target human RAR-related Orphan Receptor beta (RORb), RORB (gene 6096) (UniProt Q92753). Briefly: ATG_RORb_TRANS: Attagene TRANS-FACTORIAL HepG2 Assay for human RAR-related Orphan Receptor beta (RORb) (AID 2283010; active = hit-call score of the fitted dose curve at least 0.9, where 1 is the maximum). The essentials: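 HepG2 cells transiently transfected with GAL4-UAS reporter units expressing chimeric NR-Gal4 protein; reporter mRNA measured 24 h after dosing by RT-PCR, 6-FAM labelling and capillary electrophoresis. Gain-of-signal fitted relative to DMSO baseline.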

Assay [6] deals with human RAR-related Orphan Receptor gamma (RORg), RORC (gene 6097) (UniProt P51449). Nature of the assay: ATG_RORg_TRANS: Attagene TRANS-FACTORIAL HepG2 Assay for human RAR-related Orphan Receptor gamma (RORg) (AID 2283011; active = hit-call score of the fitted dose curve at least 0.9, where 1 is the maximum). Put shortly: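 Transient MRTU transfection of HepG2 (TRANS format, exogenous NR-Gal4 chimera). 24 h dosing. Total RNA → oligo(dT) RT → PCR → 6-FAM labelling → HpaI cut → CE. Gain vs DMSO.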
Chain of human RAR-related Orphan Receptor gamma (RORg), RORC (gene 6097) (P51449 whole entry, looked up, the tested form may be a part): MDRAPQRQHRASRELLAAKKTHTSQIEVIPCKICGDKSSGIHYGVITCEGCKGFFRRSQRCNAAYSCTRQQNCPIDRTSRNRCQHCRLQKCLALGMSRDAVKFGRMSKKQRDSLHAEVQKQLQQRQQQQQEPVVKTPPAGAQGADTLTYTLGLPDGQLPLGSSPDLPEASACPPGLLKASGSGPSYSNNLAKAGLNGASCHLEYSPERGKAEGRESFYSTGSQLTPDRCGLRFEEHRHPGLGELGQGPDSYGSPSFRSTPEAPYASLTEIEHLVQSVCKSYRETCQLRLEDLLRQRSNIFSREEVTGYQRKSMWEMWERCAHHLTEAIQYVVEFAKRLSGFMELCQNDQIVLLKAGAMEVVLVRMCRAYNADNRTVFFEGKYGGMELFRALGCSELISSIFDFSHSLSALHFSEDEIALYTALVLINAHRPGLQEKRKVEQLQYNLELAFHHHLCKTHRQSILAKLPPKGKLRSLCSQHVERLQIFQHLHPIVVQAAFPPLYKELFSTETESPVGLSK

Assay [7] addresses human Thyroid Receptor alpha (THRa1), THRA (gene 7067) (UniProt P10827). Nature of the assay: ATG_THRa1_TRANS: Attagene TRANS-FACTORIAL HepG2 Assay for human Thyroid Receptor alpha (THRa1) (AID 2283014; active = hit-call score of the fitted dose curve at least 0.9, where 1 is the maximum). Put shortly:
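Transient HepG2 transfection, NR-Gal4 chimera driving GAL4-UAS reporters; 24 h compound exposure; total RNA, oligo(dT) RT, PCR, fluorescent primer extension, capillary electrophoresis. Upward direction vs DMSO control.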

Read-out in assay [8]: E-selectin (Homo sapiens) (UniProt P16581)
Briefly: BSK_3C_Eselectin: BioMAP Diversity Plus: 3C Assay for Eselectin Biomarker Activity (AID 2283015). To be noted: primary human endothelial cells (HUVEC); actives raise or lower the signal. The essentials: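 HUVEC, 3C stimulation; compound exposure 24 h; E-selectin by ELISA; gain- or loss-of-signal fitted bidirectionally vs DMSO baseline.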

Read-out in assay [9]: Interleukin-1 alpha (IL1a), IL1A (gene 3552)
Nature of the assay: BSK_BE3C_IL1a: BioMAP Diversity Plus: BE3C Assay for Interleukin-1 alpha (IL1a) Biomarker Activity (AID 2283016). The following applies: primary human bronchial epithelial cells; actives raise or lower the signal. The essentials:
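Human primary bronchial epithelial cells, 24 h chemical exposure; IL-1a quantified by ELISA, fitted bidirectionally against DMSO. Cytotoxicity assessed in parallel by SRB total-protein staining at the time of measurement.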

Read-out in assay [10]: Monocyte Chemoattractant Protein-1 (MCP1), CCL2 (gene 6347)
Nature of the assay: BSK_3C_MCP1: BioMAP Diversity Plus: 3C Assay for Monocyte Chemoattractant Protein-1 (MCP1) Biomarker Activity (AID 2283017). To be noted: primary human endothelial cells (HUVEC); actives raise or lower the signal. Put shortly: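 HUVEC, 3C system; 24 h chemical exposure; MCP-1 by ELISA; bidirectional curve fit vs DMSO baseline.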

Read-out in assay [11]: Monocyte Chemoattractant Protein-1 (MCP1), CCL2 (gene 6347)
Nature of the assay: BSK_4H_MCP1: BioMAP Diversity Plus: 4H Assay for Monocyte Chemoattractant Protein-1 (MCP1) Biomarker Activity (AID 2283018). To be noted: primary human endothelial cells (HUVEC); actives raise or lower the signal. Put shortly:
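Human umbilical vein endothelial cells (4H system) exposed to chemicals for 24 h in 96-well format. MCP-1 measured by ELISA; bidirectional fitting against DMSO, with SRB total-protein staining in parallel cultures for cytotoxicity.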

Read-out in assay [12]: Human Leukocyte Antigen - DR isotype (HLADR), HLA-DRA (gene 3122)
Briefly: BSK_3C_HLADR: BioMAP Diversity Plus: 3C Assay for Human Leukocyte Antigen - DR isotype (HLADR) Biomarker Activity (AID 2283019).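 As to outcome: ELISA of cell-surface HLA-DR on HUVEC 24 h after dosing.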 To be noted: primary human endothelial cells (HUVEC); actives raise or lower the signal. The essentials: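 HUVEC, 3C stimulation, 24 h post-dose; HLA-DR by ELISA; bidirectional curve fit vs DMSO baseline; gain or loss of signal scored.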

Read-out in assay [13]: Interleukin-8 (IL8), CXCL8 (gene 3576)
Nature of the assay: BSK_3C_IL8: BioMAP Diversity Plus: 3C Assay for Interleukin-8 (IL8) Biomarker Activity (AID 2283020). To be noted: primary human endothelial cells (HUVEC); actives raise or lower the signal. Put shortly:
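Primary human umbilical vein endothelial cells were dosed for 24 h. IL-8 was quantified by ELISA and fitted bidirectionally against DMSO. Cytotoxicity was assessed in parallel cultures by SRB staining at 560 nm.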

Read-out in assay [14]: Monokine induced gamma interferon (MIG), CXCL9 (gene 4283)
Briefly: BSK_3C_MIG: BioMAP Diversity Plus: 3C Assay for Monokine induced gamma interferon (MIG) Biomarker Activity (AID 2283021).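 As to AC50: MIG protein level measured by immunoassay in the treated endothelial cultures.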 The following applies: primary human endothelial cells (HUVEC); actives raise or lower the signal. The essentials:
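HUVEC primary endothelial cultures dosed with chemical; MIG quantified by ELISA at 24 h. Data fitted bidirectionally against DMSO control, with parallel SRB total-protein staining for cytotoxicity.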

Assay [15] in a line: BSK_3C_SRB: Viability Assessment in the BioMAP Diversity Plus: 3C Assay (AID 2283023).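 Also: fitted both ways against DMSO so a hit may be signal rise or drop.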 The following applies: primary human endothelial cells (HUVEC). The essentials:
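HUVEC, 24 h post-dose; 10% TCA fix, 0.1% SRB stain, A560 nm. Bidirectional curve fit vs DMSO negative control.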

Read-out in assay [16]: Matrix Metallopeptidase 1 (MMP1), MMP1 (gene 4312)
Briefly: BSK_BE3C_MMP1: BioMAP Diversity Plus: BE3C Assay for Matrix Metallopeptidase 1 (MMP1) Biomarker Activity (AID 2283024). The following applies: primary human bronchial epithelial cells; actives raise or lower the signal. Put shortly:
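Human primary bronchial epithelial cells (BE3C system) dosed for 24 h; MMP-1 quantified by ELISA. Bidirectional fit against DMSO; cytotoxicity tracked in parallel cultures by SRB total-protein staining.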

The nature of assay [17]: BSK_3C_Vis: BioMAP Diversity Plus: 3C Assay for Morphology Visualization (AID 2283025).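 Also: fitted both ways so gain or loss versus DMSO counts.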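 As to AC50: light microscopy image of cell morphology used as background control.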 The following applies: primary human endothelial cells (HUVEC). Put shortly: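 Human umbilical vein endothelial cell morphology was inspected by light microscopy 24 h after chemical dosing; scored bidirectionally relative to DMSO.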
Read-out in assay [18]: Pselectin, SELP (gene 6403)
Briefly: BSK_4H_Pselectin: BioMAP Diversity Plus: 4H Assay for Pselectin Biomarker Activity (AID 2283026). To be noted: primary human endothelial cells (HUVEC); actives raise or lower the signal. Put shortly:
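Primary human umbilical vein endothelial cells were treated 24 h, and cell-surface P-selectin was then quantified by ELISA. Bidirectional fit versus DMSO; cytotoxicity checked in parallel cultures by SRB total-protein staining.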

Assay [19] can be described thus: BSK_4H_SRB: Viability Assessment in the BioMAP Diversity Plus: 4H Assay (AID 2283027).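 Also: cells exposed to compound for 24 h before staining.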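 As to AC50: curves fitted both ways versus DMSO so AC50 may be loss or gain.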 The following applies: primary human endothelial cells (HUVEC). The essentials:
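Human umbilical vein endothelial cells, 24 h after chemical dosing; total protein measured by 0.1% sulforhodamine B staining after 10% TCA fixation, read at 560 nm. Bidirectional fitting against DMSO.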

Assay [20] is described as follows: BSK_BE3C_SRB: Viability Assessment in the BioMAP Diversity Plus: BE3C Assay (AID 2283028).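 As to AC50: fitted both ways so AC50 may mark signal gain or loss versus DMSO.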 The following applies: primary human bronchial epithelial cells. Put shortly:
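Primary human bronchial epithelium; chemical dosing, 24 h; 10% TCA fix, 0.1% SRB stain, A560; bidirectional fit vs DMSO baseline.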

Chain of E-selectin (Homo sapiens) (P16581 whole entry, looked up): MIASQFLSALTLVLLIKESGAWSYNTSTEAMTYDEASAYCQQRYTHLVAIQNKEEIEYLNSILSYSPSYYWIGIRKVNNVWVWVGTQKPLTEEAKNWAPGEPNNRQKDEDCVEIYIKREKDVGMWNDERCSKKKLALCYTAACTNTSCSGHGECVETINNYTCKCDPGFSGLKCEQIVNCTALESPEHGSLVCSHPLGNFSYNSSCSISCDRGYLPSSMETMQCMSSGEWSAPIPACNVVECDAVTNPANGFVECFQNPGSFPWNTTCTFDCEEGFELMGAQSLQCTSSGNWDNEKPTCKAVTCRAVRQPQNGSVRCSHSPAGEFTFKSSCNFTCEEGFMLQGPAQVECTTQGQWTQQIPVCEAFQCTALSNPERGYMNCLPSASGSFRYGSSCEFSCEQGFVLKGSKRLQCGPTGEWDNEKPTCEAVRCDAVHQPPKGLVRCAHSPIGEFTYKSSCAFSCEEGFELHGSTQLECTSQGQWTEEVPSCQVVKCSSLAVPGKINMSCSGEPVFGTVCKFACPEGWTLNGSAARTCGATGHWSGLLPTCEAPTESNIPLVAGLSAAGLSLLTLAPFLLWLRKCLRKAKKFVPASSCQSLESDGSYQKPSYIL
Chain of human Thyroid Receptor alpha (THRa1), THRA (gene 7067) (P10827 whole entry, looked up, the tested form may be a part): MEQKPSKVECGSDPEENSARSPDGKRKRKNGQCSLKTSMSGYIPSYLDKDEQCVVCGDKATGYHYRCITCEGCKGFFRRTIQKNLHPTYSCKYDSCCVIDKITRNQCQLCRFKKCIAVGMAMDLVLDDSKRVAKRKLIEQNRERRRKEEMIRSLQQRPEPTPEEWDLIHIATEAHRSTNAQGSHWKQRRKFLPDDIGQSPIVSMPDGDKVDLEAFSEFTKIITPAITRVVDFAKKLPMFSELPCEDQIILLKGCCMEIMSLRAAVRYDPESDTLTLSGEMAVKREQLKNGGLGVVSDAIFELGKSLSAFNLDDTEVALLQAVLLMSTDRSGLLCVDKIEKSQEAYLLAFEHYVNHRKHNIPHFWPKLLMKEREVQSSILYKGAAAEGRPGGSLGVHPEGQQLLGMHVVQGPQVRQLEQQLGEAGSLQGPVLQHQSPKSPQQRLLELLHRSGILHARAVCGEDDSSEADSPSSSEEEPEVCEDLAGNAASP
Chain of Retinoic acid receptor RXR-alpha (Homo sapiens) (P19793 whole entry, looked up, the tested form may be a part): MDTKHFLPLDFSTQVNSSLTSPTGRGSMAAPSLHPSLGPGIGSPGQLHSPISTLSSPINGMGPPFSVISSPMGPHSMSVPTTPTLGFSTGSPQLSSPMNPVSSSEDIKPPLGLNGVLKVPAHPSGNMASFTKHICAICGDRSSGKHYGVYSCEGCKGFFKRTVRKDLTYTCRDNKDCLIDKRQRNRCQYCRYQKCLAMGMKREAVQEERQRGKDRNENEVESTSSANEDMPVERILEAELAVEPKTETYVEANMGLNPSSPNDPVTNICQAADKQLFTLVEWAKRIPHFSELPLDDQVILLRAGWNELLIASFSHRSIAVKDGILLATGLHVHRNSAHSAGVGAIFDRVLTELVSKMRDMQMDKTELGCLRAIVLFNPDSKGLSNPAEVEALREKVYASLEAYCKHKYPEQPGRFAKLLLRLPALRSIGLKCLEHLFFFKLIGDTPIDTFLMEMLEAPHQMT
Chain of human Vitamin D Receptor (VDR), VDR (gene 7421) (P11473 whole entry, looked up, the tested form may be a part): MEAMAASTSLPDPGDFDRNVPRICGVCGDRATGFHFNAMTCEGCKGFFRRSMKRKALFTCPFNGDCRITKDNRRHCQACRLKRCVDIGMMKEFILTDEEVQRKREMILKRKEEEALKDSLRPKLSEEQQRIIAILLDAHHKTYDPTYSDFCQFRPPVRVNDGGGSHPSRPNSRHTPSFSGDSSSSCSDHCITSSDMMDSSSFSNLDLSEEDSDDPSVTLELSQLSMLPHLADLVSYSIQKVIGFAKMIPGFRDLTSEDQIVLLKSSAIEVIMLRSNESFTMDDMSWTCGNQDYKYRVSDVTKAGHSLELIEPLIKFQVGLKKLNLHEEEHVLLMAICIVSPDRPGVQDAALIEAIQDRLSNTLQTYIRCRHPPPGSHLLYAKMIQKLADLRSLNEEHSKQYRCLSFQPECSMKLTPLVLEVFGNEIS
Chain of human Retinoic Acid Receptor gamma (RARg), RARG (gene 5916) (P13631 whole entry, looked up, the tested form may be a part): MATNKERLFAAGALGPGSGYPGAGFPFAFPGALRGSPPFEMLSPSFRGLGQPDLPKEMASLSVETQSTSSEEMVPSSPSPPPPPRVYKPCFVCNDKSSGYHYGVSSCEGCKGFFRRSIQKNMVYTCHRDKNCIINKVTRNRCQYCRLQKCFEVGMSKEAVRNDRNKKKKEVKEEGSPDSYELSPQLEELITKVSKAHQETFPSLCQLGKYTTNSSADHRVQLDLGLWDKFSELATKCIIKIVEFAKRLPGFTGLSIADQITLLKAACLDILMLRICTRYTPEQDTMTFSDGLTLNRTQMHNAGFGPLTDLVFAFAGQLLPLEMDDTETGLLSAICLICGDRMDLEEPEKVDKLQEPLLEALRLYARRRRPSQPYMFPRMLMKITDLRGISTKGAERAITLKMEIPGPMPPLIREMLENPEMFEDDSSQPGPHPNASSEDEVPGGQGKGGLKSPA
Chain of human RAR-related Orphan Receptor beta (RORb), RORB (gene 6096) (Q92753 whole entry, looked up, the tested form may be a part): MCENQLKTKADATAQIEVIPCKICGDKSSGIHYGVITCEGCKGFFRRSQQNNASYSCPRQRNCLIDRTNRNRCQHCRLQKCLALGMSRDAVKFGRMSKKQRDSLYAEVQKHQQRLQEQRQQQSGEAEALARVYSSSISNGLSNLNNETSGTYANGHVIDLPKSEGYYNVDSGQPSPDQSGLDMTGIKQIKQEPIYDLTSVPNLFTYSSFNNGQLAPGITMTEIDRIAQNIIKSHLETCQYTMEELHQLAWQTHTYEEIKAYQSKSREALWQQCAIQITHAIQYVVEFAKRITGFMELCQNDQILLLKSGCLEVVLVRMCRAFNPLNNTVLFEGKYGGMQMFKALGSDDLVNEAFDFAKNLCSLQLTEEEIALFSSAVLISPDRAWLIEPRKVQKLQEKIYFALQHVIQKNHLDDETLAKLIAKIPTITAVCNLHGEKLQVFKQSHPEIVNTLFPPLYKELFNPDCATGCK

With `O=C(Cc1ccccc1)c1ccccc1`, the result in assay [1], in assay [2], in [3] and in assay [4] was inactive.
A word on the AC50: it is the midpoint of the concentration-response curve, whichever way the signal moves. For `O=C(O)C(F)(F)C(F)(F)C(F)(F)C(F)(F)C(F)(F)C(F)(F)F`, the call in [1], in assay [5], in assay [6], in assay [2], in assay [7] and in [8] was inactive. Also, the outcome in assay [9], in assay [10], in assay [11], in assay [12], in assay [13] and in [14] was inactive. Also, the molecule was classed as inactive in assay [4], in [15], in [16], in assay [17], in assay [18] and in assay [19]. Moreover, in [20], the outcome was inactive. In addition, the values for the AC50 in [13] and in [16] were 13.9 µM (active) and 13.6 µM (active), respectively.
Consider `N#CCCO`, for which the outcome in assay [1], in assay [6], in assay [2] and in [7] was inactive.
`CCN1CCC2(CC1)COc1cc3c(cc12)N(C(=O)c1ccc(-c2ccc(-c4nnc(C)o4)cc2C)cc1)CC3`: the molecule was called inactive in assay [1], in [2], in assay [3], in assay [4] and in assay [16]. The AC50 in assay [8] is 28 µM (active); in assay [9] it was 13.8 µM (active); in [11], 26 µM (active); in assay [12], 13 µM (active); in assay [13] it was 18.4 µM (active); in assay [14] it was 32.3 µM (active). Besides, the AC50 in assay [15] is 6.23 µM (active); in assay [17], 6.51 µM (active); in assay [19], 23.1 µM (active); in [20], 12.9 µM (active).
With `C[C@]12CCC(=O)C[C@@H]1CC[C@@H]1[C@@H]2CC[C@]2(C)[C@@H](O)CC[C@@H]12`, the molecule was classed as inactive in [1], in assay [2], in assay [3], in assay [7], in [9] and in [11]. Moreover, the outcome in assay [14], in assay [4], in assay [16], in assay [17], in assay [19] and in assay [20] was inactive. The AC50 in [8] was 18 µM (active); in assay [10] it was 26.9 µM (active); in [12] it was 27.8 µM (active); in assay [13], 21.5 µM (active); in assay [15], 20.9 µM (active).
